# Reference: PMC3315485, “Probing the Informational and Regulatory Plasticity of a Transcription Factor DNA–Binding Domain”
# Numbering of substitutions follows the chain as printed.
# Legend:
# Experiment in all cases: MITOMI; MITOMI, 295 K (22 C); buffer, salt and pH not stated in the material; high values mean tight binding
# Settings in all cases: protein: ivt; label: fluorescent; dsDNA, one strand shown
# MarA wild type (WQR) = target: T1, MarA wild type (WQR) (Escherichia coli, UniProt P0ACH5 1-127)
# T1 sequence: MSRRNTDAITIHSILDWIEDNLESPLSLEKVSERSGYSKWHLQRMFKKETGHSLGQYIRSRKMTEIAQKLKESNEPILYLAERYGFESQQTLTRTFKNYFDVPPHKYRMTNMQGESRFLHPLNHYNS
# Procedure, shortened: (§1)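 MarA protein variants were made by in vitro transcription and translation with the RTS E. coli HY kit and fluorescently labelled by adding tRNA-lys-bodipy-fl. Each was tested by MITOMI against 64 synthesized variants of the mar binding site, with protein and DNA fluorescence read on Genepix at 295K. Association constants were measured by MITOMI, and each site's value is expressed relative to the highest-affinity site for that protein variant.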
# MarA RQR = target: T2, MarA RQR (Escherichia coli, UniProt P0ACH5 1-127, W40R)
# T2 sequence: T1 sequence with W40R
# Procedure, shortened: as §1
# MarA SAR = target: T3, MarA SAR (Escherichia coli, UniProt P0ACH5 1-127, W40S;Q43A)
# T3 sequence: T1 sequence with W40S, Q43A
# Procedure, shortened: as §1
# MarA TRR = target: T4, MarA TRR (Escherichia coli, UniProt P0ACH5 1-127, W40T;Q43R)
# T4 sequence: T1 sequence with W40T, Q43R
# Procedure, shortened: as §1
# MarA RTR = target: T5, MarA RTR (Escherichia coli, UniProt P0ACH5 1-127, W40R;Q43T)
# T5 sequence: T1 sequence with W40R, Q43T
# Procedure, shortened: as §1
sequence,measurement,setting,value
ATGCTGCGTTTTGCTAAAT,binding signal,MarA wild type (WQR),0.442 Ka relative to the best site of the variant
same,binding signal,MarA RQR,0.169 Ka relative to the best site of the variant
same,binding signal,MarA SAR,0.521 Ka relative to the best site of the variant
same,binding signal,MarA TRR,0.588 Ka relative to the best site of the variant
ATGTCCCGTTTTGCTAAAT,binding signal,MarA wild type (WQR),0.181 Ka relative to the best site of the variant
same,binding signal,MarA RQR,1 Ka relative to the best site of the variant
same,binding signal,MarA RTR,0.848 Ka relative to the best site of the variant
same,binding signal,MarA SAR,0.233 Ka relative to the best site of the variant
same,binding signal,MarA TRR,0.399 Ka relative to the best site of the variant
ATGAGGCGTTTTGCTAAAT,binding signal,MarA wild type (WQR),0.283 Ka relative to the best site of the variant
same,binding signal,MarA RQR,0.103 Ka relative to the best site of the variant
same,binding signal,MarA RTR,0.212 Ka relative to the best site of the variant
same,binding signal,MarA SAR,0.726 Ka relative to the best site of the variant
same,binding signal,MarA TRR,0.475 Ka relative to the best site of the variant
ATGAAACGTTTTGCTAAAT,binding signal,MarA wild type (WQR),0.124 Ka relative to the best site of the variant
same,binding signal,MarA RQR,0.0424 Ka relative to the best site of the variant
same,binding signal,MarA RTR,0.323 Ka relative to the best site of the variant
same,binding signal,MarA SAR,0.852 Ka relative to the best site of the variant
same,binding signal,MarA TRR,0.36 Ka relative to the best site of the variant
ATGGCACGTTTTGCTAAAT,binding signal,MarA wild type (WQR),1 Ka relative to the best site of the variant
same,binding signal,MarA RQR,0.647 Ka relative to the best site of the variant
same,binding signal,MarA RTR,0.432 Ka relative to the best site of the variant
same,binding signal,MarA SAR,0.741 Ka relative to the best site of the variant
same,binding signal,MarA TRR,0.392 Ka relative to the best site of the variant
ATGCCCCGTTTTGCTAAAT,binding signal,MarA wild type (WQR),0.272 Ka relative to the best site of the variant
same,binding signal,MarA RQR,0.294 Ka relative to the best site of the variant
same,binding signal,MarA RTR,0.243 Ka relative to the best site of the variant
same,binding signal,MarA SAR,0.492 Ka relative to the best site of the variant
same,binding signal,MarA TRR,0.397 Ka relative to the best site of the variant
ATGTGCCGTTTTGCTAAAT,binding signal,MarA wild type (WQR),0.245 Ka relative to the best site of the variant
same,binding signal,MarA RQR,0.134 Ka relative to the best site of the variant
same,binding signal,MarA RTR,0.201 Ka relative to the best site of the variant
same,binding signal,MarA SAR,0.236 Ka relative to the best site of the variant
same,binding signal,MarA TRR,0.407 Ka relative to the best site of the variant
ATGATGCGTTTTGCTAAAT,binding signal,MarA wild type (WQR),0.319 Ka relative to the best site of the variant
same,binding signal,MarA RQR,0.106 Ka relative to the best site of the variant
same,binding signal,MarA RTR,0.243 Ka relative to the best site of the variant
same,binding signal,MarA SAR,0.854 Ka relative to the best site of the variant
same,binding signal,MarA TRR,0.404 Ka relative to the best site of the variant
ATGCCACGTTTTGCTAAAT,binding signal,MarA wild type (WQR),0.646 Ka relative to the best site of the variant
same,binding signal,MarA RQR,0.243 Ka relative to the best site of the variant
same,binding signal,MarA RTR,0.223 Ka relative to the best site of the variant
same,binding signal,MarA SAR,0.379 Ka relative to the best site of the variant
same,binding signal,MarA TRR,0.497 Ka relative to the best site of the variant
ATGTCTCGTTTTGCTAAAT,binding signal,MarA wild type (WQR),0.301 Ka relative to the best site of the variant
same,binding signal,MarA RQR,0.956 Ka relative to the best site of the variant
same,binding signal,MarA RTR,0.642 Ka relative to the best site of the variant
same,binding signal,MarA SAR,0.259 Ka relative to the best site of the variant
same,binding signal,MarA TRR,0.462 Ka relative to the best site of the variant
ATGATACGTTTTGCTAAAT,binding signal,MarA wild type (WQR),0.279 Ka relative to the best site of the variant
same,binding signal,MarA RQR,0.108 Ka relative to the best site of the variant
same,binding signal,MarA RTR,0.208 Ka relative to the best site of the variant
same,binding signal,MarA SAR,0.962 Ka relative to the best site of the variant
same,binding signal,MarA TRR,0.498 Ka relative to the best site of the variant
ATGCGACGTTTTGCTAAAT,binding signal,MarA wild type (WQR),0.369 Ka relative to the best site of the variant
same,binding signal,MarA RQR,0.148 Ka relative to the best site of the variant
same,binding signal,MarA RTR,0.24 Ka relative to the best site of the variant
same,binding signal,MarA SAR,0.43 Ka relative to the best site of the variant
same,binding signal,MarA TRR,0.589 Ka relative to the best site of the variant
ATGCTTCGTTTTGCTAAAT,binding signal,MarA wild type (WQR),0.341 Ka relative to the best site of the variant
same,binding signal,MarA RQR,0.157 Ka relative to the best site of the variant
same,binding signal,MarA RTR,0.723 Ka relative to the best site of the variant
same,binding signal,MarA SAR,0.508 Ka relative to the best site of the variant
same,binding signal,MarA TRR,0.576 Ka relative to the best site of the variant
ATGGAGCGTTTTGCTAAAT,binding signal,MarA wild type (WQR),0.262 Ka relative to the best site of the variant
same,binding signal,MarA RQR,0.119 Ka relative to the best site of the variant
same,binding signal,MarA RTR,0.191 Ka relative to the best site of the variant
same,binding signal,MarA SAR,0.506 Ka relative to the best site of the variant
same,binding signal,MarA TRR,0.392 Ka relative to the best site of the variant
ATGGGGCGTTTTGCTAAAT,binding signal,MarA wild type (WQR),0.307 Ka relative to the best site of the variant
same,binding signal,MarA RQR,0.11 Ka relative to the best site of the variant
same,binding signal,MarA RTR,0.167 Ka relative to the best site of the variant
same,binding signal,MarA SAR,0.429 Ka relative to the best site of the variant
same,binding signal,MarA TRR,0.451 Ka relative to the best site of the variant
ATGTTACGTTTTGCTAAAT,binding signal,MarA wild type (WQR),0.288 Ka relative to the best site of the variant
same,binding signal,MarA RQR,0.135 Ka relative to the best site of the variant
same,binding signal,MarA RTR,0.177 Ka relative to the best site of the variant
same,binding signal,MarA SAR,0.202 Ka relative to the best site of the variant
same,binding signal,MarA TRR,0.518 Ka relative to the best site of the variant
